# Data as given in PMC8384837, “Expanding the binding specificity for RNA recognition by a PUF domain”.
# Columns and labels:
# Experiment in all cases: yeast three-hybrid, YBZ-1, SC-Leu-His + 0.5 mM 3-AT, 4 days
# Details in all cases: tags: N-Gal4 AD-HA kept; label: inside an RPR1-promoter hybrid RNA with tandem MS2 sites; ssRNA
# PUM1 PUF domain R1-RLS = PUM1 PUF domain R1-RLS (Homo sapiens, UniProt Q14671 828-1176, S863R;R864L;Q867S)
# How it was run: (§1)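 Sequencing with Illumina followed PCR amplification of the repeat regions from transformants grown four days on SC-Leu (input) or SC-Leu-His + 0.5 mM 3-AT (selection). The transformants were strain YBZ-1 with a LexA–MS2 coat fusion and a HIS3 reporter, carrying Pumilio-1 PUF domain libraries and matching RNA elements. The interaction score is the log change in variant frequency from input to selection, computed in log2 with a pseudocount of 1 for absent variants.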
# PUM1 PUF domain R5-NQR = PUM1 PUF domain R5-NQR (Homo sapiens, UniProt Q14671 828-1176, C1007N;R1008Q;Q1011R)
# How it was run: as §1
# PUM1 PUF domain R5-FNL = PUM1 PUF domain R5-FNL (Homo sapiens, UniProt Q14671 828-1176, C1007F;R1008N;Q1011L)
# How it was run: as §1
# PUM1 PUF domain R5-RFV = PUM1 PUF domain R5-RFV (Homo sapiens, UniProt Q14671 828-1176, C1007R;R1008F;Q1011V)
# How it was run: as §1
# PUM1 PUF domain R3-TYF = PUM1 PUF domain R3-TYF (Homo sapiens, UniProt Q14671 828-1176, C935T;R936Y;Q939F)
# How it was run: as §1
# PUM1 PUF domain R4-NNA = PUM1 PUF domain R4-NNA (Homo sapiens, UniProt Q14671 828-1176, H972N;Q975A)
# How it was run: as §1
# PUM1 PUF domain R5-EYR = PUM1 PUF domain R5-EYR (Homo sapiens, UniProt Q14671 828-1176, C1007E;R1008Y;Q1011R)
# How it was run: as §1
# PUM1 PUF domain R3-MWH = PUM1 PUF domain R3-MWH (Homo sapiens, UniProt Q14671 828-1176, C935M;R936W;Q939H)
# How it was run: as §1
# PUM1 PUF domain R3-SRR = PUM1 PUF domain R3-SRR (Homo sapiens, UniProt Q14671 828-1176, C935S;Q939R)
# How it was run: as §1
# PUM1 PUF domain R4-CPV = PUM1 PUF domain R4-CPV (Homo sapiens, UniProt Q14671 828-1176, N971C;H972P;Q975V)
# How it was run: as §1
sequence,measurement,setting,value
GGCUAGAACUAGUGGAUCCCCCGGCGCCCGGCGGCUCGAGCCCGGGUAAGUGUAAAUCGUCUGCAUGCCGCCGGGCGCCAUGCCUGCAGGUCGACUCUAGAAAACAUG,binding signal,PUM1 PUF domain R1-RLS,1.22 log2 enrichment (interaction score)
GGCUAGAACUAGUGGAUCCCCCGGCGCCCGGCGGCUCGAGCCCGGGUAAGUGUUAAUAGUCUGCAUGCCGCCGGGCGCCAUGCCUGCAGGUCGACUCUAGAAAACAUG,binding signal,PUM1 PUF domain R5-NQR,4.88 log2 enrichment (interaction score)
same,binding signal,PUM1 PUF domain R5-FNL,3.47 log2 enrichment (interaction score)
same,binding signal,PUM1 PUF domain R5-RFV,4.04 log2 enrichment (interaction score)
GGCUAGAACUAGUGGAUCCCCCGGCGCCCGGCGGCUCGAGCCCGGGUAAGUGUAAAUAGUCUGCAUGCCGCCGGGCGCCAUGCCUGCAGGUCGACUCUAGAAAACAUG,binding signal,PUM1 PUF domain R3-TYF,6.49 log2 enrichment (interaction score)
same,binding signal,PUM1 PUF domain R5-RFV,2.29 log2 enrichment (interaction score)
same,binding signal,PUM1 PUF domain R4-NNA,2.12 log2 enrichment (interaction score)
same,binding signal,PUM1 PUF domain R5-EYR,5.2 log2 enrichment (interaction score)
same,binding signal,PUM1 PUF domain R3-MWH,2.6 log2 enrichment (interaction score)
same,binding signal,PUM1 PUF domain R3-SRR,0.87 log2 enrichment (interaction score)
same,binding signal,PUM1 PUF domain R4-CPV,1.1 log2 enrichment (interaction score)
GGCUAGAACUAGUGGAUCCCCCGGCGCCCGGCGGCUCGAGCCCGGGUAAGUGUAUAUAGUCUGCAUGCCGCCGGGCGCCAUGCCUGCAGGUCGACUCUAGAAAACAUG,binding signal,PUM1 PUF domain R4-NNA,4.34 log2 enrichment (interaction score)
same,binding signal,PUM1 PUF domain R4-CPV,2.93 log2 enrichment (interaction score)
GGCUAGAACUAGUGGAUCCCCCGGCGCCCGGCGGCUCGAGCCCGGGUAAGUGUACAUAGUCUGCAUGCCGCCGGGCGCCAUGCCUGCAGGUCGACUCUAGAAAACAUG,binding signal,PUM1 PUF domain R4-CPV,1.61 log2 enrichment (interaction score)
GGCUAGAACUAGUGGAUCCCCCGGCGCCCGGCGGCUCGAGCCCGGGUAAGUGUAACUAGUCUGCAUGCCGCCGGGCGCCAUGCCUGCAGGUCGACUCUAGAAAACAUG,binding signal,PUM1 PUF domain R3-SRR,3.34 log2 enrichment (interaction score)
GGCUAGAACUAGUGGAUCCCCCGGCGCCCGGCGGCUCGAGCCCGGGUAAGUGUAAUUAGUCUGCAUGCCGCCGGGCGCCAUGCCUGCAGGUCGACUCUAGAAAACAUG,binding signal,PUM1 PUF domain R3-SRR,3.98 log2 enrichment (interaction score)
GGCUAGAACUAGUGGAUCCCCCGGCGCCCGGCGGCUCGAGCCCGGGUAAGUGUAAGUAGUCUGCAUGCCGCCGGGCGCCAUGCCUGCAGGUCGACUCUAGAAAACAUG,binding signal,PUM1 PUF domain R3-SRR,2.24 log2 enrichment (interaction score)
